Experimental data: PubChem BioAssay AID1209 (Sanford-Burnham Center for Chemical Genomics, 2008)
Out of some 190,000 compounds screened, about 810 (0.43%) were called active. This is one part of a sample in which actives are shown more often than they occur. A number with no mark means an inactive call. Cut-off read from the data, not from the text of the source: active = inhibition above about 50%; inactive = the rest.

Target: Mannose-6-phosphate isomerase (Homo sapiens) (UniProt P34949)
Experiment: inhibitors of human PMI, primary screen, biochemical, fluorescence intensity, coupled assay (AID 1209);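 note: plate controls were DMSO vehicle for no effect and wells lacking substrate for full effect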
Conditions: purified PMI enzyme, at 20 µM, hits give high values

Mannose-6-phosphate isomerase (Homo sapiens), sequence (P34949 whole entry, looked up): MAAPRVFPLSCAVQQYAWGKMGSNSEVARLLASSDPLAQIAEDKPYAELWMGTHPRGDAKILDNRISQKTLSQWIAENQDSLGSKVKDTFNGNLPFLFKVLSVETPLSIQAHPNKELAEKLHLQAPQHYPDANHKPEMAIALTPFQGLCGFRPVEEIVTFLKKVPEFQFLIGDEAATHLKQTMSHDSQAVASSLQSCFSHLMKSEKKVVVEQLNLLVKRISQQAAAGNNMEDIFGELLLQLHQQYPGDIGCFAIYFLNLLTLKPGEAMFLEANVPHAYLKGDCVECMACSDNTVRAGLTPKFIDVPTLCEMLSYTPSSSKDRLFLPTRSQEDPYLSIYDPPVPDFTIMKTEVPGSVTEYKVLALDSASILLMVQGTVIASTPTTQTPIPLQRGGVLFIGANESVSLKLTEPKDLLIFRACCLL

Row | SMILES | inhibition
1 | NC(=O)NC(=O)CC1S/C(=N/N=C2\CSC(=O)N2)NC1=O (configuration not stated) | 48.8%
2 | Cc1cc(N2CCOCC2)nc2ccc(NC(=S)N3CCCCC3C)cc12 (configuration not stated) | 52.4% (active)
3 | Cc1ccc(C(=O)Nc2ccc(SC(F)F)cc2)s1 | -11.4%
4 | O=C(CSc1ncn[nH]1)Nc1ccc(Br)cc1F | 6%
5 | CCOC(=O)c1sc(NC(=O)C2CCCO2)c(C(=O)OCC)c1C (configuration not stated) | 11.4%
6 | O=C1N2CCCc3cccc(c32)C12Nc1ccccc1S2 (configuration not stated) | 22.1%
7 | C=CCn1c(C)cc(C(=O)Cn2nc(C(=O)O)c3ccccc3c2=O)c1C | 0.5%
8 | COc1ccc2c(c1OC)C(=O)N(c1nccs1)C2 | 6.6%
9 | CCOc1cc(Cl)c(NC(C)=O)cc1OCC | -3%
10 | CCN(CC(=O)NCCc1ccc(S(N)(=O)=O)cc1)Cc1nc2cc(OC)c(OC)cc2c(=O)[nH]1 | -4.3%
11 | Oc1cccc(/C=N/N(Cc2ccccc2)c2ccccc2)c1 | 10%
12 | COc1ccc(CC(NC(C)=O)C(=O)NC2CCN(C(=O)NCc3ccccc3)CC2)cc1OC (configuration not stated) | -4.4%
13 | COc1ccc(CC(=O)NCc2ccc3c(c2)cc(C)n3C)cc1OC | 6.1%
14 | COc1ccc(CNS(=O)(=O)c2cccc(S(=O)(=O)N3CCOCC3)c2)cc1 | 6.7%
15 | CC1CCCN(CCOc2ccc(Br)cc2)C1 (configuration not stated) | -8.8%
16 | C(=C\c1ccccc1)/C=N/Nc1nc(N2CCOCC2)nc(N2CCOCC2)n1 | -1.4%
17 | CC(OC(=O)C1=COCCO1)C(=O)Nc1cc(S(=O)(=O)N2CCCCC2)ccc1Cl (configuration not stated) | -6.3%
18 | O=C(CCCN1C(=O)/C(=C/c2ccccc2)SC1=S)Nc1ccc(O)cc1 | 73% (active)
19 | CN(C)c1ccc(N=Cc2ccco2)cc1 | 44.6%
20 | O=C(C1CCN(S(=O)(=O)c2cccc3nsnc23)CC1)N1CCn2c1nc1ccccc12 | 8.5%
21 | O=C(CS(=O)(=O)c1cn(Cc2cccc(F)c2)c2ccccc12)N1CCOCC1 | 5.3%
22 | O=C(COc1ccccc1C(=O)N/N=C\c1ccc(O)c(O)c1)N/N=C/c1ccc(O)c(O)c1 | 60.6% (active)
23 | COc1ccc(-n2ncc3c(=O)n(Cc4c(F)cccc4Cl)cnc32)cc1 | 1.8%
24 | O=C(NC1CC1)c1sc2cc([N+](=O)[O-])ccc2c1Cl | 1.4%
25 | C=CCNC(=O)c1cc(C(=O)C(C)c2ncc(C(F)(F)F)cc2Cl)c[nH]1 (configuration not stated) | 0.9%
26 | CCOC(=O)N1CCN(c2cc(NCCO)c([N+](=O)[O-])c3nonc23)CC1 | 56.2% (active)
27 | CCN(CC)c1ccc(NC(=S)Nc2ccc(F)cc2)cc1 | 53.4% (active)
